Assay results published in ChEMBL document CHEMBL3988442, “University of Dundee, Small-Polar-MMV Screening Library” (2021).

Target: AMP-activated protein kinase, AMPK (Homo sapiens) (UniProt P54646+O43741+P54619+Q9UGJ0+Q9Y478+Q13131+Q9UGI9)
Assay: AMP-dependent Kinase enzyme assay. An in vitro enzyme assay that detects ADP turnover that is directly proportional to AMPK activity. This uses naive AMPK that is activated during the assay with MK-8722
Format: functional
Parameters: scale not given: direction of the effect not stated beside the values
Conditions: 30 µM

Compound | Percent Effect [%]
O=C(NCc1nc[nH]n1)c1cc(COc2cccc(C(F)(F)F)c2)[nH]n1 | -6.06
N#Cc1cccnc1NCc1cccnc1N1CCCCC1 | 7.89
CN(CCCO)Cc1cc(Cl)ccc1OCC(O)CN1CCCCCC1 (stereo not given) | -10.6
c1cnc(Nc2ccc(C3CCCCN3Cc3ccncc3)cn2)nc1 (stereo not given) | 11.1
Fc1ccccc1CN1CCC[C@@H](Cn2nnc(-c3cccs3)n2)C1 | 5.25
O=C(CCn1ccnc1)N1CC[C@H](Oc2cccc(F)c2)[C@@H](O)CC1 | -2.81
O=C(NCc1ccc(-n2cncn2)nc1)c1cc[nH]n1 | 2.82
CCn1cc(NC(=O)NCCN2CCCCCC2=O)cn1 | 87.7
CCN(C)C[C@@H]1CN(Cc2cnc3c(S(C)(=O)=O)cnn3c2)C[C@@H]1CO | -11.4
CC(C)c1nc(CSc2nnc(C3CC3)n2CC(N)=O)no1 | -5.73
COc1cccc(F)c1CN1CCC(c2nc(C)cc(C)n2)C1 (stereo not given) | 1.72
CCCC(=O)Nc1cccc([C@H]2C[C@@H](NC(C)=O)CCO2)c1 | 13.7
COC(=O)C(NC(=O)c1cc(F)cc(F)c1)c1cccnc1 (stereo not given) | 2.18
Cc1nonc1CNC(=O)C(C)Oc1cccc(F)c1 (stereo not given) | 11.1
CCNC(=O)c1ccc(NC(=O)N(C)Cc2cc(C)on2)c(C)c1 | 10.2
CN1CC2(CCCN(CCOCc3ccccc3)C2)OC1=O (stereo not given) | -1.54
CN(C)Cc1cn(-c2ccccc2C(=O)NCC2CCCCN2C)cn1 (stereo not given) | -15.9
CCc1cc(=O)[nH]c(-c2ccc(NC(C)CN3CCOCC3)nc2)n1 (stereo not given) | -2.92
CNC(=O)CCOC(=O)c1cccc(-n2ccc(C(F)(F)F)n2)c1 | 3.59
COc1cc(C)c(S(=O)(=O)CC(=O)N(C)C2CC2)cc1OC | 2.73

Compound | Percent Effect [%]
N#CC1(C(=O)N2C[C@H]3CC[C@@H]2CN(Cc2ccncc2)C3)CCOCC1 | -2.51
Cc1cccc(C)c1Nc1noc2c1CN(C(=O)c1cn(C)cn1)CC2 | 17.2
NC(=O)C1CCN(CCCNC(=O)Nc2nccs2)CC1 | 5.68
O=S(=O)(NC1CCCOC1)c1ccc(C(F)(F)F)nc1 (stereo not given) | 7.35
CS(=O)(=O)C1(CNCc2cccc(-n3cccn3)c2)CCOCC1 | 3.19
CC(=O)NCCCNC(=O)N1CCN(c2cc(F)ccc2F)CC1 | 6.39
Cc1nn(-c2ccccc2)c2nc(C(C)(C)CN3CCN(C)CC3)[nH]c12 | 9.98
O=C(NCc1ccc(Br)c(F)c1)Nc1cn[nH]c1 | -0.537
CCN1CCN(c2ccccc2NC(=O)NCc2ccon2)CC1 | 2.14
CNS(=O)(=O)CC(=O)N1CCC(c2cc3ccccc3[nH]2)CC1 | 16.4
O=C(Cn1cc(-c2ccccc2)cn1)N1CCNC1=O | 0.445
OC(c1cnn(-c2ccccc2)c1)C(F)(F)F (stereo not given) | -6.83
COc1ccc(Cl)cc1C(=O)N1C[C@@H](NC(=O)N(C)C)[C@H](C(C)C)C1 | 2.28
O=C(NCCCn1ccnc1)C1COCC(=O)N1Cc1ccccc1 (stereo not given) | 3.38
CN(C)c1cccc(C(=O)Nc2cnn(Cc3ccncc3)c2)c1 | -4.34
N#Cc1cccc(N2CCC(CO)(CCc3ccccc3)CC2)n1 | 3.06
CC(C#N)NS(=O)(=O)c1cccc(C(C)C)c1 (stereo not given) | 0.482
COCC(=O)N1CCCC1(C(=O)N(C)C)c1cnccn1 (stereo not given) | 6.8
COc1cccc([C@@]2(O)CC[C@@H]3CN(C(=O)c4ccn(C)n4)C[C@@H]32)c1 | 12.3
CCCN(CCc1ccccn1)C(=O)Cn1cc(C)cn1 | 3.83
